# Measured potencies and affinities stand elsewhere. Inconclusive results are not listed. Values without a mark were called inactive.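 Rule for the calls: active = signal loss with fitted half-maximal concentration at or below twice the top valid tested dose in every test run; inconclusive = runs disagree, flat 30 to 70% signal loss, or poor fit; inactive = all runs flat, opposite direction, or potency beyond limit.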
# Assay: general mammalian cell viability loss – inhibitor set, cherry-pick, set 2, cytotoxicity control for miR-122 modulator project, dose response (AID 720697);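 note: 0% = median of neutral control wells and -100% = MG132 positive control wells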
# Conditions: HEK293T viability, CellTiter-Glo luminescence, 48 h; series mostly up to 26 µM; activity change, negative = cytotoxicity: at the top concentration
row,SMILES,"activity change, negative = cytotoxicity"
1,CC(=O)Nc1ccc2c(c1)C(=O)N(C)[C@H]1CC[C@@H](CC(=O)NCc3ccc4c(c3)OCO4)O[C@@H]1CO2,125% [at 23.5 µM]
2,COCC(=O)N(C[C@@H]1N[C@H](CO)[C@H]1c1ccc(-c2cccnc2)cc1)C(C)C,-13.9%
3,COC(=O)c1c(N)nc(C)n1-c1ccc(OC)cc1,55.2%
4,Cc1ccccc1-c1nc(CN2CCCC(C(=O)NCCCN3CCOCC3)C2)c(C)o1 (centres undefined),124%
5,CCCNC(=O)C[C@@H]1CC[C@@H]2[C@@H](COc3ccc(NC(=O)Nc4ccccc4F)cc3C(=O)N2C)O1,-17.2%
6,COC(=O)C[C@H]1CC[C@H]2[C@H](COc3ccc(NC(=O)NC(C)C)cc3C(=O)N2C)O1,52%
7,C[C@@H]1CN([C@H](C)CO)S(=O)(=O)c2ccc(C#Cc3ccccc3F)cc2O[C@@H]1CN(C)C(=O)Cc1ccncc1,20%
8,O=C(COc1ccccc1F)N1CCc2ccccc2C1,15.7%
9,CCc1ccccc1NC(=O)CN(C)C(=O)Cn1ncc(Cl)c(Cl)c1=O,-65.2% [at 6 µM]
10,CCCNC(=O)Nc1ccc2c(c1)OC[C@H](C)N(CCC)C[C@H](C)[C@H](OC)CN(C)C2=O,31.9%
11,COc1ccc(-c2cc(-c3nc4ccccn4c3NCc3ccccc3)ccc2OC)cc1,49.3%
12,CO[C@@H]1CN(C)C(=O)c2ccc(NS(=O)(=O)c3ccc(C)cc3)cc2OC[C@@H](C)N(C(=O)NC(C)C)C[C@H]1C,-15.2%
13,Cc1cc(C)cc(Oc2ccc(NC(=O)C3CC=CCC3C(=O)O)cc2)c1 (centres undefined),12.6%
14,C[C@@H]1CN([C@H](C)CO)C(=O)c2cc(-c3cccc(C#N)c3)cnc2O[C@H]1CN(C)C(=O)C1CCC1,61.4%

# Reference: PubChem BioAssay AID720697 (Broad Institute, 2013)
